Assay outcomes deposited in PubChem BioAssay by National Center for Advancing Translational Sciences (NCATS).
HPGD block: HPGD (human) dehydrogenase inhibition | P15428 | purified HPGD, NADH fluorescence kinetic, PGE2 substrate | Potency, µM, for the others: at the highest dose activity change, negative = inhibition, usual class: inhibitors | 4.3% of 150,000 active | AID 894; further: potency means the concentration at half of the fitted maximal effect
Target sequence (P15428 whole entry, looked up): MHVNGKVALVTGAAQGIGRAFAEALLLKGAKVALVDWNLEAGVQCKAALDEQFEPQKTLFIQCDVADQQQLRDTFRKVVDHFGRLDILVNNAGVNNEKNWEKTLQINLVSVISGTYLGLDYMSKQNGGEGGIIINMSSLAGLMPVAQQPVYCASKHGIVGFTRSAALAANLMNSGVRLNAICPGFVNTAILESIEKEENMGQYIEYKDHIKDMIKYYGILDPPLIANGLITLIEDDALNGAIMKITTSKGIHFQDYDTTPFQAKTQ
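NADH formation kinetics: reaction with 30 uM PGE2 and 1 mM NAD+ (final), 20 nM enzyme, Tris-HCl pH 8 with Tween 20, after 15 min compound preincubation at room temperature. Fluorescence change, last versus first of five reads.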
ALDH1A1 block: ALDH1A1 (human) enzyme inhibition. 7.3% of 220,000 active. P00352. Potency, µM (highest dose often 75.3 µM), for inactives: top-dose activity, negative = inhibition, usual class: inhibitors. AID 1030. Purified ALDH1A1, NADH fluorescence, propionaldehyde substrate;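 further: potency means the concentration at half of the fitted maximal effect; plate controls were no enzyme wells and a reference inhibitor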
KinaseGlo FLuc: blocks Kinase-Glo luciferase, a counter-screen artifact. Q27757. Kinase-Glo luciferase, ATP luminescence, 8 min. Potency, µM (doses to about 38.3 µM), for inactives: top-dose activity change, negative = inhibition, actives largely listed as inhibitors. 0.28% of 200,000 active. AID 1379; active means well fitted inhibition curve with a large enough effect; inconclusive means small, poorly fitted or top-dose-only effect; further: potency means the concentration at half of the fitted maximal effect; nearly all actives have a fitted effect of over 60% in size
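Substrate mix (final 50 mM imidazole pH 7.2, 50 mM KCl, 7 mM MgCl2, 10 uM ATP, 0.01% Tween 20, 0.05% BSA) plus pin-tool compound, then Kinase-Glo detection mix; 8 min ambient, luminescence read.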
Lamin A splicing: LMNA splicing modulation; HeLa LMNA splicing GFP/RFP minigene ratio, 48 h; AID 1487; 0.01% of 200,000 active; Potency, µM (series often up to 46.1 µM), for inactives: at the highest dose ratio change, negative = inhibition, hits mostly inhibitors; active means well fitted inhibition curve with a large enough effect in the signal ratio, with a control signal flat, not every such curve was filed as active; inconclusive means small, poorly fitted or top-dose-only effect, or effect the other way, or a change in a side signal; the % refers to the signal ratio; further: potency means the concentration at half of the fitted maximal effect
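S3 HeLa cells stably expressing lamin A-EGFP splicing minigene plus DsRed2, 600 cells/well, 48 h compound exposure at 37C. Laser-scanning cytometry; analysed as GFP (500-530 nm)/RFP (575-640 nm) total intensity ratio; 0.5% DMSO vehicle.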
PNC assembly inh: blocks assembly of the perinucleolar compartment. PC3M PTB-GFP, PNC prevalence imaging, 16 h; hits give low values. activity change (PNC), negative = inhibition, % at 10 µM. 3.1% of 140,000 active. AID 2417;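 active means readout at or below -70, meaning at least 70% loss of cells showing the perinucleolar compartment, a nuclear body marking cancer cells; inconclusive means readout between -30 and a set limit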;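 further: plate controls were DMSO wells for no effect and camptothecin positive control wells for full effect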
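PC3M cells stably expressing PTB-GFP, 750–1000 cells/well, treated 16 h at 37 °C with compound (23 nl of library stock), in duplicate. After paraformaldehyde fixation and Hoechst stain, imaged at 20x; PNC prevalence scored by image analysis.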
An asterisk follows results filed as active; ? = inconclusive; · = no result given; [ ] = another dose, or the depositor's remark. The list is not random: actives were taken first. Their share in the collection is about 10%. Unless noted, the call rests on the fitted dose curve; in most records, active means well fitted inhibition curve with a large enough effect (not every such curve was filed as active); inconclusive means small, poorly fitted or top-dose-only effect, or another doubt; inactive means no such curve, though single readings can be large or run the other way. Unless noted, on the % scale 0 is the no-effect control and ±100 the full control effect.

SMILES	HPGD block	ALDH1A1 block	KinaseGlo FLuc	Lamin A splicing	PNC assembly inh
S=C1NCN2CCN(CC2)CNC(=S)C(=S)NCN2CCN(CC2)CNC1=S	-18%	?	-8%[7.66 µM]	·	·
COc1ccc(N2C(=O)CC(n3cnc4ccccc43)C2=O)cc1 (stereo not given)	-9%	5%	16%	1%	20
CNC(=S)N/N=C(\C)c1cccc([N+](=O)[O-])c1	-19%	13µM*	5%	-10%	?
Cn1nccc1C(=O)Nc1ccc2c(c1)OCCO2	·	-8%	13µM*	15%[46 µM]	·
Cc1csc(NC(=O)c2cc([N+](=O)[O-])cc([N+](=O)[O-])c2)n1	?	5%	-6%	0%	-114*
Cc1c(-c2ccc(Cl)cc2)c(=O)oc2ccc(OC(=O)N3CCOCC3)cc12	·	·	·	-9%[46 µM]	·
O=C(NC(NC(=S)Nc1cc(Cl)ccc1Cl)C(Cl)(Cl)Cl)c1ccco1 (stereo not given)	-22%	8.9µM*	2%	?	26
CCn1c2ccccc2c2cc(NC(=O)CSc3nnc(-c4cccc(C)c4)o3)ccc21	-10%	18µM*	4%	?	?
CCCOc1ccc(NC(=O)CC2C(=O)N(CC)C(=S)N2CCNC(C)=O)cc1 (stereo not given)	-3%	-1%	4%	1%	-113*
Cc1ccc(-c2ccc(CCC(=O)O)o2)cc1	-19%	?	0%	12%	-2
CCOC(=O)CCCCC(=O)c1[nH]c(=O)[nH]c1CSc1nnc2c3ccccc3n(C(C)C)c2n1	?	13µM*	-3%	-13%	-8
CC(C)NC(=O)c1onc(CSc2ccc(F)c(F)c2)c1C(=O)O	-21%	22µM*	-1%	-6%[0.0737 µM]	83
CCCCn1cnc2sc(-c3ccccc3)cc2c1=O	?	?	-1%	2%	32
COc1cc(CNCCCSc2nnnn2C)cc(Br)c1OC	·	·	·	15%[46 µM]	·
Cc1ccc(CN2C(=O)CNC2=S)cc1	·	-1%	4%	·	·
CN(C)CCNc1nc2c(c(=O)n(C)c(=O)n2C)n1C	-5%	-9%[13.5 µM]	1%[7.66 µM]	·	·
O=C(CN(Cc1cccs1)C(=O)CNS(=O)(=O)c1ccccc1)NCc1ccco1	-5%	20µM*	5%	-12%	?
COCCNc1oc(-c2ccc(C)cc2)nc1C#N	?	?	-3%	-5%	?
O=C(c1ccccc1)N1CCN(Cc2ccccc2)CC1	-15%	?	2%	-18%	-100*
O=C(COc1ccc2c(c1)CCC2)N1CCc2ccccc21	-10%	-11%	-3%	-3%	-81*
O=[N+]([O-])c1ccc(NC2CCCC2)cc1	-22%	-3%	2%	?	10
Cn1cc(-c2nc3cnc(Oc4cccc(Cl)c4)nc3n(C3CC3)c2=O)c2ccccc21	·	9%	·	7%	·
CSc1ccc(CNC(=O)c2ccc3c(c2)N(C)C(=O)C2CCCCN32)cc1 (stereo not given)	·	·	·	-21%[46 µM]	·
O=C1c2ccccc2C(Nc2ccc(Cl)cn2)N1Cc1ccccc1 (stereo not given)	-21%	13µM*	1%	6%	-12
CCCn1c(-c2ccc(F)cc2)nc2c(NC(C)CN(C)C)nc(C)nc21 (stereo not given)	-27%	?	-2%	·	·
SMILES	HPGD block	ALDH1A1 block	KinaseGlo FLuc	Lamin A splicing	PNC assembly inh
Cc1ccc2c(=O)c(C(=O)c3ccccc3)cn(CC(=O)Nc3ccc4c(c3)OCCO4)c2n1	·	·	·	28%[46 µM]	·
CS(=O)(=O)Nc1cccc(-c2ccc3ncnc(NC4CC4)c3c2)c1	·	7%	·	?	·
Cc1ccc2cc3cc(C(=O)N4CCCCC4C)oc3nc2c1 (stereo not given)	16µM*	?	-4%	15%	6
Cc1nc2sccn2c1-c1csc(NCc2ccccc2)n1	-21%	11µM*	-3%	21%	-3
COc1ccc(S(=O)(=O)N(CCc2ccccc2)CC(=O)N/N=C/c2ccc3c(c2)OCO3)cc1	22µM*	?	-4%	?	55
CNC(=S)NNc1ccccc1[N+](=O)[O-]	·	14µM*	-3%	·	·
CSC1=NC2(CCN(C(=O)NC3CCCCC3)CC2)N=C1c1ccc(C)cc1	·	·	·	12%[46 µM]	·
